Results as given in PubChem BioAssay (NCI).
This is part of a sample that, as a whole, favours compounds with a hit. Of some 79,000 tested, about 15% had one in any assay. Calls of active or inactive are those of the source. Cut-off read from the data, not from the text of the source: active = growth inhibition above about 70%; inactive = the rest.

Test: NCI Yeast Anticancer Drug Screen. Data for the mec2-1 strain (AID 157)
Conditions: S. cerevisiae mec2-1 strain, at 50.0 µM, active compounds read high
Procedure, shortened: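 Compounds were applied to mec2-1 yeast cells. Their growth was then compared with that of vehicle-treated cultures to give growth inhibition.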

SMILES | growth inhibition
O=C1CSC(c2cccc(O)c2)N1c1nncs1 (stereo not drawn) | 12.9% (inactive)
CCCCCCCCCC1CC(=O)OC23CCCC(=O)C12O3 (stereo not drawn) | -32% (inactive)
CC(C)NCC(O)COc1c2ccccc2nc2ccccc12 (stereo not drawn) | -21.8% (inactive)
CCCOc1ccc(C(=O)C(C(c2ccccc2)N2CCOCC2)N2CCOCC2)cc1 (stereo not drawn) | 22.5% (inactive)
O=S(=O)(OI(O)CC(F)(F)F)C(F)(F)F | 48.1% (inactive)
Nc1ncnc2c1ncn2C1CCC(CP(=O)(O)O)C1 (stereo not drawn) | -25.4% (inactive)
O=C(CC(C(=O)c1cccs1)c1cccs1)c1ccsc1 (stereo not drawn) | -24.1% (inactive)
O=C(C[n+]1ccccc1CCCO)c1ccc(F)cc1 | -19.7% (inactive)
CCOC(=O)NCC(C)(C)N(C(=O)OCC)c1ccccc1 | -42.1% (inactive)
O=C(/C=C/c1cccc2ccccc12)c1ccccc1Cl | -9.25% (inactive)
O=C1NC(=O)C(Cc2ccco2)N1 (stereo not drawn) | 6.7% (inactive)
N=C1N=Nc2nc(C(C(=O)c3cccc(O)c3)c3nc4n(c3O)C(=N)N=N4)c(O)n21 (stereo not drawn) | 23.9% (inactive)
CCOC(=O)\C(C#N)=C/C=C(C)/C(C)=C/Nc1ccc([N+](=O)[O-])cc1[N+](=O)[O-] | 7.85% (inactive)
C[C@]1(CO)CCC[C@@]2(C)C1CC[C@H]1CC3C[C@]12CC[C@]3(C)O (stereo partly drawn) | 8% (inactive)
CC(=O)Nc1c(Cl)cccc1[N+](=O)[O-] | -18.8% (inactive)
CCOC(=O)C1C/C(C)=C(/C)SCCCS1 (stereo not drawn) | 3.2% (inactive)
NC(=O)c1cc(Cl)ccc1O | 12.5% (inactive)
O=c1[nH]c(NCc2ccc(Cl)cc2)nc2nc[nH]c12 | -3.85% (inactive)
